High-throughput results deposited in PubChem BioAssay by National Center for Advancing Translational Sciences (NCATS).
ELG1 genotoxic = genotoxicity induction in ELG1-luciferase HEK293T cells. HEK293T ELG1-luciferase reporter, luminescence, 16 h. Potency, µM (top dose mostly 46 µM), inactives show at the highest dose activity change, positive = activation, actives largely listed as activators. hit rate 1.3% among 330,000; further: % of control where 0% means no effect; nearly all actives have a fitted effect of over 60% in size
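Genotoxic stress is detected as increased luminescence from luciferase-tagged ELG1 in HEK293T cells, measured with ONE-Glo after a 16 hr treatment at 37 °C.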
ELG1 repair inh = ELG1-dependent DNA repair inhibition. HEK293T ELG1-luciferase reporter, luminescence, 16 h; DNA damage induced by 5-fluorouridine. Potency, µM (highest dose often 46.1 µM), without a hit: at the top dose activity change, negative = inhibition, actives largely listed as inhibitors. hit rate 2.3% among 330,000. AID 504467; further: on the % scale 0 is the no-effect control and ±100 the full control effect; nearly all actives have a fitted effect of over 55% in size
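In this reporter screen, reduction of luminescence relative to DMSO vehicle indicated activity. Compounds and 5-fluorouridine were added together to 2,000 cells per well, incubated for 16 hr at 37 °C, then developed with ONE-Glo.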
Rab9 promoter act = activates the Rab9 promoter; Huh7 Rab9 promoter-luciferase reporter, luminescence, 24 h; AID 485297; Potency, µM (top dose mostly 9.22 µM), without a hit: top-dose activation, negative = inhibition, actives largely listed as activators; hit rate 2.8% among 320,000; further: % of control where 0% means no effect; nearly all actives have a fitted effect of over 60% in size
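Huh7 cells stably carrying a Rab9 promoter-luciferase reporter, 1500 cells per well in OP-MEM I with 10% FBS, treated with compound 24 hours at 37C. Luciferase activity read by luminescence after 10 minutes with Amplite reagent.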
NPC1 promoter act = activates the NPC1 promoter. Huh7 NPC1 promoter luciferase reporter, 24 h. Potency, µM (top dose mostly 9.22 µM), for inactives: at the top dose activation, usual class: activators. AID 485313. hit rate 2.4% among 320,000; further: % of control where 0% means no effect; nearly all actives have a fitted effect of over 60% in size
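Cells: Huh7 expressing luciferase under the NPC1 promoter, 1500/well. Seeded 2 h, compound added, incubated 24 h at 37 °C. Luciferase reagent, 10 min ambient, then luminescence.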
SMN2 splice up = enhancers of SMN2 splice variant expression. HEK293 SMN2-luciferase splicing reporter, luminescence, 30-36 h. Potency, µM (top dose mostly 46.1 µM), for inactives: at the top dose activity change, positive = activation, actives largely listed as activators. hit rate 2.8% among 210,000; further: % of control where 0% means no effect; nearly all actives have a fitted effect of over 55% in size
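qHTS luciferase splicing reporter: luminescence rises when SMN2 exon 7 is included in transfected HEK293 cells. Compound exposure lasted 30-36 h at 37C, with 4.5 mM final sodium butyrate as control, followed by a ONE-Glo read.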
FLuc counter = firefly luciferase modulation, counter-screen for miR-21 project. P08659. purified FLuc, Km substrates, luminescence inhibition. Potency, µM (highest dose often 57.5 µM), for the others: at the top dose activity change, negative = inhibition, usual class: inhibitors. hit rate 6.9% among 360,000;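 further: plate controls were vehicle for no effect and reference inhibitor for full effect; nearly all actives have a fitted effect of over 55% in size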
Target sequence (P08659 whole entry, looked up): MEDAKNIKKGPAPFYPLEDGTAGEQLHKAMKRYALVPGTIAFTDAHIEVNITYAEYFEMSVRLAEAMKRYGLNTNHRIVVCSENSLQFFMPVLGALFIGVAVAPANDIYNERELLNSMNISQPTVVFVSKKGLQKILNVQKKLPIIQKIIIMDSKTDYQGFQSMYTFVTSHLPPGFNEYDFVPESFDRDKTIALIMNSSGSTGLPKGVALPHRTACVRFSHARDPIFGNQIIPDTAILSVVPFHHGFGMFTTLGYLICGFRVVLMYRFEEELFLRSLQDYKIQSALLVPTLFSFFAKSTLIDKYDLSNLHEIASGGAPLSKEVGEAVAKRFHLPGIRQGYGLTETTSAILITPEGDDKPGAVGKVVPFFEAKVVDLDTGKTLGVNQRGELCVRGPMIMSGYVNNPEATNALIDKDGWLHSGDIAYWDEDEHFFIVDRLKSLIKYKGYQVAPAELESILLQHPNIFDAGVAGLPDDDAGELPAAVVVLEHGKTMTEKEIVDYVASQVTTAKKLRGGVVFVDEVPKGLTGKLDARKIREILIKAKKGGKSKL
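Purified P. pyralis luciferase (10nM final) with 10uM D-luciferin and 10uM ATP (Km levels) in 50mM Tris acetate pH 7.5, 10mM Mg acetate, 0.01% Tween-20, 0.05% BSA; qHTS 6-point titration, ~60 µM downward; luminescence read.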
The depositor's hits bear a star; ? = inconclusive; · = not tested or not shown; [ ] = remark or other dose. In the library only some 9.4% were active in any assay of this set; here they are far more common. The call rests on the fitted dose curve; in most records, active means well fitted curve in the direction sought with a large enough effect; inconclusive means small, poorly fitted or top-dose-only effect, or another doubt; inactive means no such curve, though single readings can be large; an effect the other way counts as inactive or inconclusive. Potency means the concentration at half of the fitted maximal effect.

SMILES	ELG1 genotoxic	ELG1 repair inh	Rab9 promoter act	NPC1 promoter act	SMN2 splice up	FLuc counter
CC(=O)c1c(C)[nH]c(C(=O)OCC(=O)Nc2cc(S(=O)(=O)N3CCCC3)ccc2Cl)c1C	-2.3%	16.4µM*	-13.4%	-6.0%	-32.4%	-0.4%
O=C1N=C(c2ccccc2)S/C1=C\c1cccs1	?	?	18.6%	23.9%	2.8%	3.79µM*
CCOC(=O)N1CCN(Cc2nc(N)nc(Nc3ccc(OC)cc3)n2)CC1	-4.7%	-10.6%	1.9%	2.0%	?	1.4%
CCOc1ccc(C(=O)NCCc2csc(-c3cccnc3)n2)cc1	·	·	·	·	·	21.3µM*
COc1cccc(C(=O)NCCn2ccc3ccccc32)c1	?	?	3.98µM*	2.82µM*	7.94µM*	19µM*
Nc1cc(C(=O)O)[nH]c(=O)n1	·	·	·	·	-7.1%[9.22 µM]	·
CCc1ccc(C2c3c(n[nH]c3C)C(=O)N2c2ccc(C)cc2)cc1 (centres undefined)	·	·	·	·	24.8%	?
COc1ccc(NC(=O)NCc2ccccc2F)cc1OC	-0.8%	11.3%	-2.5%	-2.5%	11.0%	-4.1%
CCn1cc2nc(SCc3ccc(F)cc3)n(CCc3ccccc3)c(=O)c2n1	·	·	·	·	·	-1.1%
O=C(/C=C/c1ccc(F)cc1)N1CCc2ccccc2C1	16.8%	?	2.51µM*	?	·	10.7µM*
COc1ccc(Oc2ccc(-c3ccn[nH]3)cc2)cc1	10.3%	?	?	?	·	23.9µM*
O=C(NC(=S)Nc1ccc(N2CCOCC2)cc1)c1ccco1	?	?	?	2.82µM*	15.8µM*	?
O=C(Cn1c2ncccc2c(=O)n1-c1ccccc1)Nc1ccc(F)c(F)c1	·	·	·	·	·	3.5%
CC(C)Cc1nnc(NC(=O)CCC(=O)N2CCN(c3ccccc3)CC2)s1	-2.3%	-5.5%	0.1%	-1.8%	·	1.2%
CC(C)CCOCc1nc2sc3c(c2c(=O)[nH]1)CCC(C)C3 (centres undefined)	?	?	20.2%	19.8%	-34.0%	-13.2%
Cc1nc2c(ccc3nc(NC(=O)C(c4ccccc4)c4ccccc4)sc32)s1	2.1%	?	-5.2%	-8.2%	-63.5%	-1.1%
COCCn1c(=O)c(-c2ccc(Cl)cc2)nc2cnc(Oc3ccccc3)nc21	·	·	·	·	-24.9%	·
CC(C)(C)c1ccc(/C=C/C(=O)N2CCc3ccccc3C2)cc1	3.7%	0.4%	-8.4%	-0.7%	-1.0%	?
O=C(CC1(O)C(=O)Nc2ccccc21)c1ccccc1O (centres undefined)	1.7%	1.8%	9.9%	-4.0%	10.6%	-1.3%
O=C(Nc1ccccc1C(F)(F)F)N1CCC(CN2CCc3ccccc3C2)CC1	·	·	·	·	·	0.3%
O=C(NC(=S)Nc1cccc(NC(=S)NC(=O)c2ccco2)n1)c1ccco1	3.8%	13.6%	2.2%	0.9%	-6.5%	-4.3%
COc1ccc(CC(=O)NCC(c2cccs2)S(=O)(=O)c2ccc(Cl)cc2)cc1 (centres undefined)	·	·	·	·	·	-12.0%
C#CC(=O)N(c1cc(OC)ccc1OC)C(C(=O)NC1CCCC1)c1cccs1 (centres undefined)	0.8%	23.1µM*	-49.5%	-47.1%	-33.7%	-11.8%
Cc1cccc(/C=C2\Oc3cc(OS(C)(=O)=O)ccc3C2=O)c1	8.6%	2.7%	16.0%	21.9%	-12.8%	16.9µM*
Cc1cc(C)cc(NC(=O)C(CC(C)C)NC(=O)C2CCCCC2)c1 (centres undefined)	·	·	·	·	13.1%	1.1%
CCOC(=O)c1c(C)[nH]c(C(=O)COC(=O)c2c(CC)noc2C)c1C	-6.8%	-9.7%	-5.2%	-1.3%	·	0.0%
COc1ccc(CCNC(=O)c2cc3c(=O)n(C)c4cc(Cl)ccc4c3s2)cc1OC	·	·	·	·	4.9%	-5.0%
O=C(NCCCN1CCOCC1)c1sc2cc(F)ccc2c1Cl	14.7%	?	?	9.1%	13.2%	?
CCOc1ccc(/C=C2/Sc3ccc(C(=O)N4CCOCC4)cc3N(C)C2=O)cc1OC	-9.7%	8.2µM*	-1.3%	-6.1%	·	-15.4%
